In paper PMC7862700, “An all-to-all approach to the identification of sequence-specific readers for epigenetic DNA modifications on cytosine” one finds binding signal data, which are given here for 1 sequence.

Experiment in all cases: DAPPL (digital affinity profiling via proximity ligation, sequencing); 10 mM Tris-HCl pH 7.5, 50 mM NaCl, 1 mM DTT, 4% glycerol, room temperature, 30 min; GST-TFs on glutathione beads, 16-mer random dsDNA library, 0.1% formaldehyde crosslink after washing; high values mean tight binding
One assay addresses T1, FEV (Homo sapiens, UniProt Q99581 1-238).
T1 sequence: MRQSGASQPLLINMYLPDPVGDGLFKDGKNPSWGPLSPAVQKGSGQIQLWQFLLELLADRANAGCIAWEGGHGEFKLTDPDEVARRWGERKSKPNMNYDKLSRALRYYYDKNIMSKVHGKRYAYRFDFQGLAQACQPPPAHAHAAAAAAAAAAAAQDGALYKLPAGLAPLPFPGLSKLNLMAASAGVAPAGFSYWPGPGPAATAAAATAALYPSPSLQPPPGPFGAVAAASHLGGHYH
To be noted: protein: recombinant; tags: N-terminal GST; dsDNA, one strand shown. The method in brief: (§1)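 In yeast, human transcription factors were expressed with a GST fusion, then pulled down on glutathione beads and given DNA barcodes. Pooled with a tag-only sample, they were exposed to 200 nmole of a 16-mer random double-stranded DNA library (Tris/NaCl/DTT/glycerol buffer, room temperature, 30 min), washed, crosslinked with 0.1% formaldehyde, proximity-ligated using BsaI/T4 ligase for 1 h at 37 °C, PCR-amplified and read on an Illumina NextSeq500. Each hexamer's frequency of reads for a factor, divided by the matching frequency for the tag-only sample, gives the binding signal.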

For a further assay, the target named is ETV5 (Homo sapiens, UniProt P41161 1-510). The note with it: protein: recombinant; tags: N-terminal GST; dsDNA, one strand shown. Summed up: as §1
In the next assay the target is HSF1 (Homo sapiens, UniProt Q00613 1-529). The note with it: protein: recombinant; tags: N-terminal GST; chain copies: 3; dsDNA, one strand shown. The method in brief: as §1
The target in another assay is T2, SPIC (Homo sapiens, UniProt Q8N5J4 1-248).
T2 sequence: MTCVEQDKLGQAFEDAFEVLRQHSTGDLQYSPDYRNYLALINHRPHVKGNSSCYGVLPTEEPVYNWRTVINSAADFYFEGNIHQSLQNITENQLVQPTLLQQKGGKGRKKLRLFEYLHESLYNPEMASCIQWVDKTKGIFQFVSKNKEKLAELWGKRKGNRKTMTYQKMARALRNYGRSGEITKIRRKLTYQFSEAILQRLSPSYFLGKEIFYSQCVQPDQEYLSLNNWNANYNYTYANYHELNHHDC
The note with it: protein: recombinant; tags: N-terminal GST; dsDNA, one strand shown. The method in brief: as §1

Another assay deals with ELF4 (Homo sapiens, UniProt Q99607 1-663). To be noted: protein: recombinant; tags: N-terminal GST; dsDNA, one strand shown. The method in brief: as §1
In another assay the target is T3, ELK4 (Homo sapiens, UniProt P28324-2 1-405).
T3 sequence: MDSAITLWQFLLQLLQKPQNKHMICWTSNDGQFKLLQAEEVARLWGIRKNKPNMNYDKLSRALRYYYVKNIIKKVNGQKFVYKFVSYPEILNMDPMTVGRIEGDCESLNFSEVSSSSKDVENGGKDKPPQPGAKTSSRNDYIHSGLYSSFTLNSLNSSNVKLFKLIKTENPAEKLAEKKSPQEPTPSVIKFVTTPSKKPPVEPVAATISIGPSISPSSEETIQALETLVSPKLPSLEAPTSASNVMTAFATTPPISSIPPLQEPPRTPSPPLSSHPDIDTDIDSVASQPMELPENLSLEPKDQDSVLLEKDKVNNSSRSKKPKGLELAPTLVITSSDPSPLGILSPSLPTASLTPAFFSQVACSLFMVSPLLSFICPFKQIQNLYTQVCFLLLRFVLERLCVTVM
To be noted: protein: recombinant; tags: N-terminal GST; dsDNA, one strand shown. Summed up: as §1

The target in the next assay is T4, ETV2 (Homo sapiens, UniProt O00321 1-342).
T4 sequence: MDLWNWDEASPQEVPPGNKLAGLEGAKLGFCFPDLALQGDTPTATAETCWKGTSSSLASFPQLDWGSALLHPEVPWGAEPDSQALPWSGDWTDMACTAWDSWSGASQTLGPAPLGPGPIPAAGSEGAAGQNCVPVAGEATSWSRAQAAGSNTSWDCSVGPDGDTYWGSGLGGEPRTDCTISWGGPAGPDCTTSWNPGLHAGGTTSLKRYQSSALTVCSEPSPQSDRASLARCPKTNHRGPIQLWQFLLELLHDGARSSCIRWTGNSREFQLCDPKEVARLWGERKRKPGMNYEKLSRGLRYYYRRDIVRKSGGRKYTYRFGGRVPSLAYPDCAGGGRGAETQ
The note with it: protein: recombinant; tags: N-terminal GST; dsDNA, one strand shown. The method in brief: as §1

The next assay addresses T5, ELF3 (Homo sapiens, UniProt P78545 1-371).
T5 sequence: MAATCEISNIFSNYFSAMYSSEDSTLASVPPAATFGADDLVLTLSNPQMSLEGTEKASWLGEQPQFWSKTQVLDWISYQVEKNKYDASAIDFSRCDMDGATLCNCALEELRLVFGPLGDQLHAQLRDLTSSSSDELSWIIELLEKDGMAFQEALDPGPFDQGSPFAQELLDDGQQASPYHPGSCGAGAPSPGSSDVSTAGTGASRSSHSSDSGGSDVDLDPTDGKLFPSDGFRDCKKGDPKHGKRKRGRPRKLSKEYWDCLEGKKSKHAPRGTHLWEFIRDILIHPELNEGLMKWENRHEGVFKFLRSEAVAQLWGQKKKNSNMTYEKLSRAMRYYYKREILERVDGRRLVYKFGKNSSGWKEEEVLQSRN
The note with it: protein: recombinant; tags: N-terminal GST; dsDNA, one strand shown. Summed up: as §1

Another assay has as its target CRX (Homo sapiens, UniProt O43186 1-299). The note with it: protein: recombinant; tags: N-terminal GST; dsDNA, one strand shown. The method in brief: as §1
The target of the next assay is ETV1 (Homo sapiens, UniProt P50549 1-477). To be noted: protein: recombinant; tags: N-terminal GST; dsDNA, one strand shown. The method in brief:
as §1

The target of the next assay is T6, ERF (Homo sapiens, UniProt P50548 1-548).
T6 sequence: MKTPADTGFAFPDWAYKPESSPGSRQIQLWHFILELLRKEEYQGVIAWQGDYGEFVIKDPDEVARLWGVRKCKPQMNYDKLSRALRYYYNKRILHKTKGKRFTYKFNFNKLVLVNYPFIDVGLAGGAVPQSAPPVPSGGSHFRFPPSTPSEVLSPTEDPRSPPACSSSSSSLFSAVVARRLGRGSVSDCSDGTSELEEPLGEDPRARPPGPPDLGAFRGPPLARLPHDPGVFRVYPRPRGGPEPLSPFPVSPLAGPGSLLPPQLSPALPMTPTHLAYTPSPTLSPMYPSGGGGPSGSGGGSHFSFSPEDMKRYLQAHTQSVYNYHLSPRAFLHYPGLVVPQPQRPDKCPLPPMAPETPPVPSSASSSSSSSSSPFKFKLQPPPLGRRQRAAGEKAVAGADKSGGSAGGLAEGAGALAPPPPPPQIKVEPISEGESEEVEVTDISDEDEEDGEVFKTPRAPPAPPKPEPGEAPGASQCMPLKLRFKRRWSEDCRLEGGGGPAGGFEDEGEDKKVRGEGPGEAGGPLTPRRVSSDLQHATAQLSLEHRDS
To be noted: protein: recombinant; tags: N-terminal GST; dsDNA, one strand shown. Summed up:
as §1

A further assay has as its target T7, ETV3L (Homo sapiens, UniProt Q6ZN32 1-361).
T7 sequence: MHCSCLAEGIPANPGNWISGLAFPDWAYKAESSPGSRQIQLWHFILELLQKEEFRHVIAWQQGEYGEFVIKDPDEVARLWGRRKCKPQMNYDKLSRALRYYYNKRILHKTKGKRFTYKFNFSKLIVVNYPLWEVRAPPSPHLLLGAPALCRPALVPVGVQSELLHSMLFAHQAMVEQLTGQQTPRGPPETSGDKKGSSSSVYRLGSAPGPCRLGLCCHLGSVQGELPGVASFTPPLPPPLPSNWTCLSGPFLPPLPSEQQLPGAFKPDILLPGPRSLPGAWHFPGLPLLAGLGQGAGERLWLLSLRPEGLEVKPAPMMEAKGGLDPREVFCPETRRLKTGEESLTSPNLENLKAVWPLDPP
To be noted: protein: recombinant; tags: N-terminal GST; dsDNA, one strand shown. The method in brief: as §1

A further assay addresses T8, ETS2 (Homo sapiens, UniProt P15036 1-469).
T8 sequence: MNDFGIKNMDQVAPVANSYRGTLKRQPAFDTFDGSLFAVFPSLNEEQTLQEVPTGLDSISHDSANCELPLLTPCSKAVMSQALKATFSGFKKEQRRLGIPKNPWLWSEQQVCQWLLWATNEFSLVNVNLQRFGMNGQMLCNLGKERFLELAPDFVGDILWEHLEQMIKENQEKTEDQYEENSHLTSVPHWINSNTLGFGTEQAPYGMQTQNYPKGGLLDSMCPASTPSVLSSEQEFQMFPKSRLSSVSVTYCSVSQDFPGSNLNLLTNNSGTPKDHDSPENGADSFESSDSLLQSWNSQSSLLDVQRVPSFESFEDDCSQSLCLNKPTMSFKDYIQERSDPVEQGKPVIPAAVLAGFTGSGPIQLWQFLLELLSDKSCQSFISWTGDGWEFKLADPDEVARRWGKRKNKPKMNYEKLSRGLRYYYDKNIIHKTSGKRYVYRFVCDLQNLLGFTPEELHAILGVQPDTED
To be noted: protein: recombinant; tags: N-terminal GST; dsDNA, one strand shown. Summed up: as §1

In the next assay the target is T9, SPDEF (Homo sapiens, UniProt O95238 1-335).
T9 sequence: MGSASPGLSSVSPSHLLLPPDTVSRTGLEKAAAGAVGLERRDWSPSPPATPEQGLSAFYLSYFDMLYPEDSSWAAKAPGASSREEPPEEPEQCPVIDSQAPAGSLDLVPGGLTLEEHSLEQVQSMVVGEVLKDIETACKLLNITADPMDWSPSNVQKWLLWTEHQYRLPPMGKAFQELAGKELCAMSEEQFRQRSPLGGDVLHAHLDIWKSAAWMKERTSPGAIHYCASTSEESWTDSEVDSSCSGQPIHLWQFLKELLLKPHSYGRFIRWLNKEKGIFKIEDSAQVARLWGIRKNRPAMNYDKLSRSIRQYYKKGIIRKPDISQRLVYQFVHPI
The note with it: protein: recombinant; tags: N-terminal GST; dsDNA, one strand shown. The method in brief: as §1

The next assay concerns the target T10, ETV7 (Homo sapiens, UniProt Q9Y603 1-341).
T10 sequence: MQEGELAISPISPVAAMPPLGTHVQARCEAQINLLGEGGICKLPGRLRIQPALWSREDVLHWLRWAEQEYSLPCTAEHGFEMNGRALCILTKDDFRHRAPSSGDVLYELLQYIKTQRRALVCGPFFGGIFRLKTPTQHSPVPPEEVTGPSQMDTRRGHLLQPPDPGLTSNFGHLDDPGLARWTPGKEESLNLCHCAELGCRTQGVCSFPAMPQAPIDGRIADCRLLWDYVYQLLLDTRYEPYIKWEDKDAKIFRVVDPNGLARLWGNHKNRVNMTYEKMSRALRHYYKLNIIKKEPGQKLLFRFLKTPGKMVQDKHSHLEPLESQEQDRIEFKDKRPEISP
The note with it: protein: recombinant; tags: N-terminal GST; dsDNA, one strand shown. The method in brief:
as §1

For another assay, the target named is T11, ELF5 (Homo sapiens, UniProt Q9UKW6-2 1-255).
T11 sequence: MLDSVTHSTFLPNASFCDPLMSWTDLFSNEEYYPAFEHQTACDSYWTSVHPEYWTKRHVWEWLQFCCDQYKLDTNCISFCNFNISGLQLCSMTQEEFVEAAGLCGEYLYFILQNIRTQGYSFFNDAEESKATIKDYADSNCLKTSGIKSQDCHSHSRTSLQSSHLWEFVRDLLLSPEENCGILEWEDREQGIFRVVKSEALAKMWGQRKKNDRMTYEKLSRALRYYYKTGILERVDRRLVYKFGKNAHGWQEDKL
The note with it: protein: recombinant; tags: N-terminal GST; dsDNA, one strand shown. The method in brief: as §1

Another assay deals with T12, ETV3 (Homo sapiens, UniProt P41162-2 1-143).
T12 sequence: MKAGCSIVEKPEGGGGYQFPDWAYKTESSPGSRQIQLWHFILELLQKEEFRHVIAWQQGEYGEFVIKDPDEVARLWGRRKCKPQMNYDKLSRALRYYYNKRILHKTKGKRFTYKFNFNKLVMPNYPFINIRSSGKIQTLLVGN
To be noted: protein: recombinant; tags: N-terminal GST; dsDNA, one strand shown. Summed up: as §1

For a further assay, the target named is ETV6 (Homo sapiens, UniProt P41212 1-452). To be noted: protein: recombinant; tags: N-terminal GST; dsDNA, one strand shown. Summed up: as §1
ETV6, sequence (P41212 whole entry): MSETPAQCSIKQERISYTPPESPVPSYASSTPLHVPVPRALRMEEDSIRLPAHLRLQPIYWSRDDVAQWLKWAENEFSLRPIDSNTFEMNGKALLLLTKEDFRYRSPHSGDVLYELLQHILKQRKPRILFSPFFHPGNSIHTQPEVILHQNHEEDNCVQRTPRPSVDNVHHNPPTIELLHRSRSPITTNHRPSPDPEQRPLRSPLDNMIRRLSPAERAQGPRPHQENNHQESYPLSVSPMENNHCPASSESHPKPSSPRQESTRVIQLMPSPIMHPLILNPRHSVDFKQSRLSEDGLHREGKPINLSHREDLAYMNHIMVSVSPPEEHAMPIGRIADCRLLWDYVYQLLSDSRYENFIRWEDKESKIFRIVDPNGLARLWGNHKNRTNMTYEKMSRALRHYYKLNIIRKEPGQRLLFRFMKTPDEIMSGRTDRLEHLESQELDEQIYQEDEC

CRX, sequence (O43186 whole entry): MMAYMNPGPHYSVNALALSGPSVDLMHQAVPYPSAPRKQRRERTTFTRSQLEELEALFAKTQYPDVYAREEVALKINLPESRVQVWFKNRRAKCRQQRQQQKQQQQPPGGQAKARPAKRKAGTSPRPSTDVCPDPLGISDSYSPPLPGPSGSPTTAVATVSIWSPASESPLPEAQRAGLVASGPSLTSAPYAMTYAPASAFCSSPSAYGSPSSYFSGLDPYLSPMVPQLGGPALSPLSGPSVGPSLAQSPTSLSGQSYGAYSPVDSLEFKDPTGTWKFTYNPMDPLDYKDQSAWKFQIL
ETV5, sequence (P41161 whole entry): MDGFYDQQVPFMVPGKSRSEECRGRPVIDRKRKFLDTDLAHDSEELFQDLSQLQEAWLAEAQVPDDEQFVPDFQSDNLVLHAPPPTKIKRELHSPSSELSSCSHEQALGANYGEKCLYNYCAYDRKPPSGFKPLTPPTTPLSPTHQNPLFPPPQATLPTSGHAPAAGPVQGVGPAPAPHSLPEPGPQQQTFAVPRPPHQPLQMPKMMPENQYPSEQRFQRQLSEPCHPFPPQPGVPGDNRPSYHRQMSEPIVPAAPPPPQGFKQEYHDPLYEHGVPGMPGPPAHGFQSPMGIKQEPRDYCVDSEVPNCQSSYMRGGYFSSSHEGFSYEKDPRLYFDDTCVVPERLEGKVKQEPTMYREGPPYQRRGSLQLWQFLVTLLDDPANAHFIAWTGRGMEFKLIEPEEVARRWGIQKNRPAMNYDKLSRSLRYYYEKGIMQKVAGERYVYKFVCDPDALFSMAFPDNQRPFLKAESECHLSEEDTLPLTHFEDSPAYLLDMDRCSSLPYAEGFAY
HSF1, sequence (Q00613 whole entry): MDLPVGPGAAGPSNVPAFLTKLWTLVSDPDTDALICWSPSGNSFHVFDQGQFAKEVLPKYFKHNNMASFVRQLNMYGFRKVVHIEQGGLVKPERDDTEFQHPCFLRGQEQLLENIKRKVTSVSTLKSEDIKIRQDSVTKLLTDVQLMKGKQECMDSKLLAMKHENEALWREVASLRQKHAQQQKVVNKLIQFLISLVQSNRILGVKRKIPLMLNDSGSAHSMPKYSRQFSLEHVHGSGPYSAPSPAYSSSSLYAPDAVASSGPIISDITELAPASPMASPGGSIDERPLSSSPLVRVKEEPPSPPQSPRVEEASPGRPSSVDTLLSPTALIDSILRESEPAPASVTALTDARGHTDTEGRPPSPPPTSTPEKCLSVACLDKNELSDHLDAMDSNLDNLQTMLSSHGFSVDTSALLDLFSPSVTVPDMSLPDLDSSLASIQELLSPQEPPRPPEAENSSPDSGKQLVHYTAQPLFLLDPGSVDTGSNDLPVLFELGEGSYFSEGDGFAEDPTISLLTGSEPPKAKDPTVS
ETV1, sequence (P50549 whole entry): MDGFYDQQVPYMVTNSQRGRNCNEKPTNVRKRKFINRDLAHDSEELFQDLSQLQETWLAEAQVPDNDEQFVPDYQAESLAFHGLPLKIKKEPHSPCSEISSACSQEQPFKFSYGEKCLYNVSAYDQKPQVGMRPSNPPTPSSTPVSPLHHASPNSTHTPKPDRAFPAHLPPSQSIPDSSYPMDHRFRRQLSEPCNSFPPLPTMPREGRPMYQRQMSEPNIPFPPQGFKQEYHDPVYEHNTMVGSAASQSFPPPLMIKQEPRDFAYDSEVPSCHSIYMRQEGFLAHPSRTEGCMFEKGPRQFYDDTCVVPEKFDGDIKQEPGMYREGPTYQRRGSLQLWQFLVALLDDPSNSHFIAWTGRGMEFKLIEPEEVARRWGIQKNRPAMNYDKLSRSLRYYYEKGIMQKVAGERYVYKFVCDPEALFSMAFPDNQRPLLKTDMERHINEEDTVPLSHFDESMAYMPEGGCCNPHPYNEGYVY
ELF4, sequence (Q99607 whole entry): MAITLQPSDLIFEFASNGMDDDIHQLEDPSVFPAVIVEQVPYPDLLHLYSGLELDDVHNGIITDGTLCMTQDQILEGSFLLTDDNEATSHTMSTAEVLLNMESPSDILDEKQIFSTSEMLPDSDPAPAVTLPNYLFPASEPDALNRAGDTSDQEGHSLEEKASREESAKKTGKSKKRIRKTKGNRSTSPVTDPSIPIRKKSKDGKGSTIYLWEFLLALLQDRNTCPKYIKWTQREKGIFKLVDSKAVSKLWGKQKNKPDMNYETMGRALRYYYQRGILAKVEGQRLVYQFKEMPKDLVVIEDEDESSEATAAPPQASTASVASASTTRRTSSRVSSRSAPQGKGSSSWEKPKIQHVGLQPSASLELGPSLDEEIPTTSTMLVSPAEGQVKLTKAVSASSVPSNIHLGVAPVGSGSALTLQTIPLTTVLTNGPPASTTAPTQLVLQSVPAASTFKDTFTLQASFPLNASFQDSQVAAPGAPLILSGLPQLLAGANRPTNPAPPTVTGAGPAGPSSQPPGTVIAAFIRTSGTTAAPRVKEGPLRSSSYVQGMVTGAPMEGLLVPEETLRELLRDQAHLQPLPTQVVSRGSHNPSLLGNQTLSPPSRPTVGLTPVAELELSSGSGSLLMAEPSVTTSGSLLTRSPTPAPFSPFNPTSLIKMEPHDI

For GTCTTT, the binding signal with FEV was 1.14 fold enrichment (6-mer frequency, TF over GST control); with ETV5 it was 1.22 fold enrichment (6-mer frequency, TF over GST control); in the assay with HSF1, 1.22 fold enrichment (6-mer frequency, TF over GST control); with SPIC, 1.26 fold enrichment (6-mer frequency, TF over GST control); with ELF4, 1.22 fold enrichment (6-mer frequency, TF over GST control); with ELK4 it was 1.21 fold enrichment (6-mer frequency, TF over GST control). For the same sequence, the binding signal with ETV2 is 1.12 fold enrichment (6-mer frequency, TF over GST control); in the assay with ELF3, 1.27 fold enrichment (6-mer frequency, TF over GST control); with CRX, 1.24 fold enrichment (6-mer frequency, TF over GST control); in the assay with ETV1, 1.13 fold enrichment (6-mer frequency, TF over GST control); with ERF it was 1.27 fold enrichment (6-mer frequency, TF over GST control); with ETV3L, 1.27 fold enrichment (6-mer frequency, TF over GST control). Also, the binding signal was 1.26 fold enrichment (6-mer frequency, TF over GST control) in the assay with ETS2; 1.17 fold enrichment (6-mer frequency, TF over GST control) with SPDEF; 1.28 fold enrichment (6-mer frequency, TF over GST control) with ETV7; 1.31 fold enrichment (6-mer frequency, TF over GST control) with ELF5; 1.26 fold enrichment (6-mer frequency, TF over GST control) with ETV3; 1.24 fold enrichment (6-mer frequency, TF over GST control) with ETV6.
